The values below come from PubChem BioAssay (NCI).

Common to all, as to assay: NCI-60 one-dose screen, 48 h (100 = growth as untreated, 0 = no growth, -100 = all killed)
Holding throughout (conditions): 10 µM unless noted

For test [1], the system named is NCI-H23 lung.
Test [2] concerns NCI-H226 lung.
The subject of test [3] is NCI-H322M lung.
The subject of test [4] is HOP-62 NSCLC.
In test [5] the test system is NCI-H460 lung.
In test [6] the test system is HOP-92 NSCLC.
The subject of test [7] is A549/ATCC NSCLC.
For test [8], the system named is 786-0 renal.
Test [9] concerns COLO 205 colon.
For test [10], the system named is DU-145 prostate.
Test [11] relates to K-562 leukemia.
Test [12] has as its system MALME-3M melanoma.
Test [13] has as its system MDA-MB-231 breast.
Test [14] deals with SF-268 CNS.
Test [15] relates to SF-295 CNS.
The subject of test [16] is SF-539 CNS.
Test [17] relates to M14 melanoma.
For test [18], the system named is UACC-257 melanoma.
Test [19] concerns RXF 393 renal.

The panel holds about 83,000 compounds, 20% with a hit somewhere; the sample as a whole holds those more often.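 Assay: single dose, 48 h. Readout: percent growth (0 = no net growth; negative = cell death). Active: <10.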 Unmarked numbers belong to inactive results. The source made the active and inactive calls.

Regarding `COc1ccc2c(=O)c(OC)c(-c3cc(OC)c(OC)c(OC)c3)oc2c1`, the growth in [1] is 86.4%; in test [2] it was 91.3%; in test [3], 89.1%; in test [4] it was 82.8%; in test [5], 102%; in [6] it was 46.5%. Further, the growth is 44.1% in test [7]; 67.8% in test [8]; 129% in test [9]; 109% in [10]; 87.1% in test [11]; 113% in test [12]. The growth in [13] was 84.1%; in test [14], 100%; in test [15] it was 113%; in test [16] it was 91.5%; in [17] it was 109%.
In the case of `NC(=O)c1cc(Cl)ccc1NC(=O)c1ccccc1-c1ccccc1`, the growth is 39.9% in test [1]; 57.7% in test [2]; 30% in test [3]; 39% in [4]; 13.2% in [5]; 67.7% in test [6]. For the same compound, the growth was 35.6% in test [7]; 26.6% in test [8]; -14.1% (active) in test [9]; -8.79% (active) in test [10]; 11.5% in test [11]; 30.4% in [12]. For the same compound, the growth in test [13] was 29.4%; in test [14], 54.1%; in test [15] it was 8.66% (active); in test [16] it was -12.5% (active); in test [18] it was 68.6%; in test [17] it was -24% (active).
As for `O=C(CN1CCN(c2ccc(Cl)cc2)CC1)N1CCN(c2nnc(-c3ccccc3)c(-c3ccccc3)n2)CC1`, the growth in [1] was 34.9%; in test [2], 43.7%; in test [3], 80.7%; in test [4], 58.1%; in test [5] it was 30.7%; in test [6] it was 39.1%. Besides, the growth in test [7] is -6.5% (active); in test [8] it was 35.9%; in test [9] it was 33%; in test [10], 62.8%; in test [11] it was 4.43% (active); in test [12] it was 76.5%. Moreover, the growth in [13] was 64.5%; in [14] it was 58.5%; in [15], 38.4%; in test [16], 50.5%; in test [17] it was 60.1%.
Take `CC(=O)c1ccc(NS(=O)(=O)c2ccc([N+](=O)[O-])cc2)cc1`: the growth in [1] is 105%; in [2] it was 99.4%; in test [3], 121%; in test [4], 87%; in test [5], 114%; in test [6] it was 83.4%. Besides, the growth is 95.5% in test [7]; 105% in test [8]; 106% in [9]; 111% in test [10]; 82.1% in test [11]; 115% in test [12]. Also, the growth in [13] was 88.9%; in [19] it was 104%; in [14] it was 104%; in [16] it was 97.8%; in test [18], 105%; in test [17], 107%.
On to `COc1ccc(NC(=O)c2ccc(-c3ccccc3)cc2)c(C(N)=O)c1`, for which the growth in test [1] is 94.5%; in [2], 94.9%; in test [3], 91.6%; in [4], 103%; in test [5], 100%; in test [6], 103%. The growth in test [7] was 94.1%; in test [8], 106%; in [9], 110%; in [10] it was 102%; in test [11], 92.5%; in test [12], 91.6%. Also, the growth in test [13] is 91.3%; in test [14], 113%; in test [15], 99.3%; in [16], 97.4%; in test [18], 102%; in [17], 110%.
Consider `O=C(Oc1ccccc1)C(Br)C(Br)c1ccccc1` (centres undefined), for which the growth in test [1] was 112%; in test [2], 107%; in [3] it was 179%; in test [4] it was 107%; in [5], 109%; in [6], 81.6%. The growth in [7] is 91.9%; in test [8] it was 98.3%; in test [9], 49.4%; in test [10] it was -38.7% (active); in test [11], -44.2% (active); in test [13], 101%. The growth in [19] is 98.2%; in test [14], 78.7%; in test [15], 130%; in test [16], 110%; in test [18] it was 93.9%; in [17], 102%.
Take `Clc1ccc2nc(CI)c(CI)nc2c1`: the growth is 85.8% in test [1]; 56.4% in test [2]; 83.7% in [3]; 94.3% in test [4]; 118% in [5]; 19.3% in test [6]. Moreover, the growth in [7] was 96.1%; in [8], 0.747% (active); in test [9] it was 0% (active); in test [10], 86.1%; in test [11], -20.1% (active); in test [12], 74.6%. The growth in [13] was 74.4%; in test [14] it was 73.7%; in [15], 88.8%; in test [16], 100%; in test [18], 86.2%; in test [17], 48.9%.
As for `Cn1c(=O)c2[nH]c(=S)n(Cc3ccccc3)c2n(C)c1=O`, the growth is 93.1% in test [1]; 104% in test [2]; 118% in test [3]; 70% in test [4]; 110% in [5]; 91.8% in [6]. Further, the growth in [7] was 95.2%; in test [8], 102%; in test [9] it was 109%; in test [10], 105%; in [11], 84.6%; in test [13], 101%. For the same compound, the growth in [19] is 120%; in [14], 95.8%; in [15], 118%; in [16], 93.8%; in test [18], 90.4%; in test [17], 99.7%.
With `COc1cccc(N2CCN(CC(=O)N3CCN(c4nnc(-c5ccc(Cl)cc5)c(-c5ccc(Cl)cc5)n4)CC3)CC2)c1`, the growth is 82.9% in test [1]; 74.7% in test [2]; 71.9% in test [3]; 95.9% in test [4]; 70.8% in test [5]; 11.9% in test [6]. The growth is -1.64% (active) in test [7]; 79.4% in [8]; 78.6% in test [9]; 89% in test [10]; 32.6% in test [11]; 92.2% in test [12]. Further, the growth was 83.1% in test [13]; 84.1% in test [14]; 66.7% in test [15]; 57.8% in test [16]; 70.5% in test [17].
Turning to `c1ccc(-c2oc(-c3ccccc3)c3ccccc23)cc1`, the growth was 99.2% in [1]; 104% in test [2]; 118% in test [3]; 98.2% in test [4]; 102% in test [5]; 78.7% in test [6]. The growth in test [7] was 99%; in test [8], 101%; in test [9] it was 105%; in test [10] it was 90.3%; in [11] it was 86.5%; in [13], 91%. The growth was 116% in test [19]; 102% in test [14]; 102% in test [15]; 104% in [16]; 108% in test [18]; 110% in test [17].
Turning to `Cc1cc(-c2ccccc2)cc(C)n1`, the growth is 103% in test [1]; 102% in test [2]; 105% in test [3]; 112% in test [4]; 112% in test [5]; 95.4% in [6]. The growth in test [7] was 92.7%; in test [8], 99%; in test [9], 120%; in test [10] it was 125%; in test [11], 98%; in test [13], 101%. In addition, the growth was 117% in test [19]; 111% in test [14]; 101% in test [15]; 102% in test [16]; 108% in [18]; 103% in test [17].
On to `O=C1N=C(N2CCOCC2)S/C1=C\c1cn(-c2ccccc2)nc1-c1ccccc1`, for which the growth is 95.2% in test [1]; 78.8% in test [2]; 73.3% in test [3]; 68.5% in test [4]; 67.3% in test [5]; 94.6% in test [6]. Further, the growth in test [7] was 94.8%; in test [8] it was 25.6%; in test [9], 122%; in test [10] it was 69.9%; in [11] it was 92.9%; in test [13], 52.7%. For the same compound, the growth in test [19] was 51.8%; in [14], 74.8%; in test [15], 48.4%; in [16] it was 28.4%; in [18], 81.9%; in test [17], 83.5%.
`COc1ccc(NC(=O)c2ccccc2-c2ccccc2)c(C(N)=O)c1`: the growth is 53.7% in test [1]; 70.2% in [2]; 58.7% in [3]; 45.3% in test [4]; 17% in test [5]; 57.3% in test [6]. Further, the growth in test [7] is 46.5%; in test [8], 28.5%; in test [9] it was 9.95% (active); in test [10], 29.6%; in test [11] it was 14.2%; in [12] it was 34.3%. The growth in [13] was 54.1%; in [14] it was 49.5%; in test [15], 17.4%; in test [16], -1.25% (active); in test [18], 49.7%; in test [17] it was 18.2%.
Turning to `CCOC(=O)C(C(=O)OCC)C1CCCCC1`, the growth in [1] was 106%; in test [2] it was 98.7%; in [3], 94%; in [4] it was 107%; in [5], 106%; in test [6], 82.4%. Besides, the growth is 96.8% in test [7]; 96.4% in test [8]; 112% in test [9]; 107% in [10]; 104% in [11]; 96% in test [12]. Besides, the growth in [13] is 108%; in test [19] it was 107%; in [14], 99.1%; in [16], 99.4%; in test [18] it was 96.3%; in test [17], 102%.
`NS(=O)(=O)c1ccc(-n2nc(-c3ccc(Br)cc3)ccc2=O)cc1`: the growth was 61.3% [100 µM] in [1]; 79.5% [100 µM] in [2]; 87.7% [100 µM] in [3]; 20% [100 µM] in test [4]; 67.2% [100 µM] in [5]; -30.5% [100 µM] (active) in test [6]. The growth is 58% [100 µM] in test [7]; 46.7% [100 µM] in test [8]; 80.2% [100 µM] in test [9]; 12.4% [100 µM] in [10]; 40.1% [100 µM] in test [11]; 55.1% [100 µM] in test [12]. The growth in test [13] is 34.2% [100 µM]; in test [19], 40.9% [100 µM]; in [14], 66.8% [100 µM]; in [16], 67% [100 µM]; in test [18] it was 106% [100 µM]; in [17], 62.4% [100 µM].
Regarding `N[C@H](CS)C(=O)O`, the growth in test [1] is 102%; in test [2], 105%; in [3] it was 83.8%; in test [4] it was 101%; in test [5], 103%; in test [6] it was 86.4%. Also, the growth is 99.5% in [7]; 105% in test [8]; 120% in test [9]; 121% in [10]; 107% in test [11]; 91% in test [12]. Besides, the growth in [13] is 114%; in test [14] it was 119%; in test [15] it was 94.4%; in test [16], 89.7%; in test [17] it was 116%.
